ALDH1A1 block: ALDH1A1 (human) enzyme inhibition | P00352 | Purified ALDH1A1, NADH fluorescence, propionaldehyde substrate | Potency, µM (top dose mostly 75.3 µM), hits mostly inhibitors | hit rate 7.3% among 220,000; active means well fitted inhibition curve with a large enough effect, not every such curve was filed as active; inconclusive means small, poorly fitted or top-dose-only effect, or another doubt; inactive means no such curve, though single readings can be large or run the other way
PNC inhibitor: inhibitors of perinucleolar compartment assembly. PC3M PTB-GFP, PNC prevalence imaging, 16 h; hits give low values. activity change (PNC), negative = inhibition, % at 10 µM. hit rate 3.1% among 140,000. AID 2417;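 active means readout at or below -70, meaning at least 70% loss of cells showing the perinucleolar compartment, a nuclear body marking cancer cells; inconclusive means readout between -30 and a set limit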
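Compounds are pinned in duplicate onto adhered PC3M cells stably expressing GFP-tagged PTB and incubated 16 h at 37 C. Cells are then fixed, nuclei stained with Hoechst, and PNC-positive cells counted.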
IMPase Li inh: IMPase inhibition in cells with lithium potentiation; CHO-M1 cells, IP1 TR-FRET (IP-One), carbachol + lithium; Potency, µM (titrated, usually from 59.4 µM), usual class: inhibitors; hit rate 0.35% among 210,000;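 further: IP1 builds up when IMPase is blocked and the TR-FRET signal falls; nearly all actives have a fitted effect of over 50% in size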
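Test compounds were applied to CHO-M1 cells previously cultured for 16–30 h at 2000 per well. A small lithium amount accompanied them; after 30 min at 37C, IP1 was quantified by TR-FRET.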
NPSR antagonist: antagonists of human neuropeptide S receptor cAMP signaling. CHO-NPSR cells, cAMP TR-FRET, antagonist mode. Potency, µM (doses to about 38.3 µM), usual class: inhibitors. hit rate 1% among 220,000; further: nearly all actives have a fitted effect of over 50% in size
Target sequence (Q6W5P4 whole entry, looked up): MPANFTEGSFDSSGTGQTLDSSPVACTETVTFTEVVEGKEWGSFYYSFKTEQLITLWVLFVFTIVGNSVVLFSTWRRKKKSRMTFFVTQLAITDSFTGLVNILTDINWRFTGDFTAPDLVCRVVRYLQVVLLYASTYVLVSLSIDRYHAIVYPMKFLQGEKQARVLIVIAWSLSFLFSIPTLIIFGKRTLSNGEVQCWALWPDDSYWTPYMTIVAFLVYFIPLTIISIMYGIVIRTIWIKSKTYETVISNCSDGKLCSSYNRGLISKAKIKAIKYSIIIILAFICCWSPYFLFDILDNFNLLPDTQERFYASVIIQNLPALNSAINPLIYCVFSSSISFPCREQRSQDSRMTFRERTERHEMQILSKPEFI
HPGD block: inhibitors of human 15-hydroxyprostaglandin dehydrogenase (HPGD) | P15428 | Potency, µM, usual class: inhibitors | hit rate 4.3% among 150,000 | purified HPGD, NADH fluorescence kinetic, PGE2 substrate; active means well fitted inhibition curve with a large enough effect, not every such curve was filed as active; inconclusive means small, poorly fitted or top-dose-only effect, or another doubt; inactive means no such curve, though single readings can be large or run the other way
Target sequence (P15428 whole entry, looked up): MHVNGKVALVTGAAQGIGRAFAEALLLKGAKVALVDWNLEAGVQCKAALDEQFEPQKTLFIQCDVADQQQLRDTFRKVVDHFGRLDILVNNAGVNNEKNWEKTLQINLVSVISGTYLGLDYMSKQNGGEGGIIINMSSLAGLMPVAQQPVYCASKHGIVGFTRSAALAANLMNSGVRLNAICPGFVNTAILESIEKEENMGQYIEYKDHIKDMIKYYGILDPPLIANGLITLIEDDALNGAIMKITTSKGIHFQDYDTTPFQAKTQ
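20 nM HPGD preincubated 15 min at room temperature with compound in 50 mM Tris-HCl pH 8, 0.01% Tween 20. Started with 1 mM NAD+ and 30 uM prostaglandin E2; NADH fluorescence (360/450 nm) read 5 times over 30-s intervals, last minus first.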
IMPase cell inh: membrane-permeable compound that blocks inositol monophosphatase; 120,000 tested, under 10 active; CHO-M1 cells, IP1 accumulation, HTRF TR-FRET ratio; P97697; inhibition (IP1 accumulation), % at 46.1 µM; active means well fitted curve in the direction sought with a large enough effect in the signal ratio, not every such curve was filed as active; inconclusive means small, poorly fitted or top-dose-only effect, or a change in a side signal; inactive means no such curve, though single readings can be large or run the other way; the % refers to the signal ratio;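 further: cells stimulated with carbachol in lithium chloride buffer; higher means more IMPase inhibition seen as more IP1 and lower FRET ratio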
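Measured: the HTRF emission ratio (665/620 nm) plus the 620 nm donor channel, each fitted to the Hill equation to give AC50. Cells were CHO-M1 given compounds up to 46 uM and a 30 min carbachol stimulation at 37C.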
A number is an active result; i = inactive; ? = inconclusive; nt = no result shown; [ ] = another dose, or the depositor's remark. In the library only some 11% were active in any assay of this set; here they are far more common. Unless noted, the call rests on the fitted dose curve; in most records, active means well fitted curve in the direction sought with a large enough effect; inconclusive means small, poorly fitted or top-dose-only effect, or another doubt; inactive means no such curve, though single readings can be large; an effect the other way counts as inactive or inconclusive.

SMILES | ALDH1A1 block | PNC inhibitor | IMPase Li inh | NPSR antagonist | HPGD block | IMPase cell inh
COc1cccc(NC(=S)N2CCN(Cc3ccccc3)CC2)c1 | i | i | i | i | i | nt
O=C(CC12CC3CC(CC(C3)C1)C2)N1CCOCC1 | i | ? | i | i | i | i
COc1cccc(CN(Cc2cccnc2)S(=O)(=O)c2ccc(-n3cnnn3)c(C)c2)c1 | 25.1µM | i | i | i | i | i
CC1(C(=O)Nc2nnc(SCc3ccccc3)s2)Cc2ccccc2C(=O)O1 (configuration not stated) | ? | ? | i | i | 28µM | i
NC1=NC(=O)/C(=C/c2cn(Cc3ccccc3)c3ccccc23)S1 | i | i | i | i | 28µM | i
Cc1ccc(S(=O)(=O)N2CCN(C3CC(=O)N(CCc4ccccc4)C3=O)CC2)cc1C (configuration not stated) | ? | i | i | i | i | i
NC(=O)NC(=O)C[n+]1cccc(/C=N/O)c1 | i | nt | i | i | nt | nt
CC1CC(C)CN(CCOCCSc2ccc(Cl)cc2)C1 (configuration not stated) | i | nt | i | i | nt | nt
O=C(N=C1c2ccccc2CN1c1cccc(Cl)c1)c1cccnc1 | i | i | i | i | i | i
CC(C)OC(=O)Nc1ccc2c(c1)N(C(=O)CCN1CCN(CCO)CC1)c1ccccc1CC2 | i | nt | i | i | nt | nt
CCCC(=O)c1ccc(N2CCOCC2)c(F)c1 | i | i | i | i | i | i
COC(=O)c1ccc(NC(=O)C2CCCO2)cc1 (configuration not stated) | i | i | i | i | ? | i
CN1CC=C2C(C#N)=C(N)C(C#N)(C#N)C(CCc3ccccc3)C2C1 (configuration not stated) | ? | i | i | i | ? | i
Cc1ccc2nc(-c3ccccn3)c(Nc3ccccc3C)n2c1 | i | nt | i | 13µM | nt | nt
CN1CCN(c2nc3ccccc3nc2C(C#N)C(=O)OC2CCCCC2)CC1 (configuration not stated) | 16µM | i | i | i[7.67 µM] | i | i
C=CCn1c(O)c(N=NC(=S)Nc2ccc(OC)c(Cl)c2)c2ccccc21 | 22.4µM | i | i | i | i | nt
COCCCNC(=O)c1c[nH]c2ccc(S(=O)(=O)N3CCC4(CC3)OCCO4)cc2c1=O | ? | nt | i | i | nt | nt
CCCCNC(=S)NNC(=O)c1cccnc1 | i | -87 | i | i | i | nt
CCOc1cc(CN2CCSCC2)ccc1O | ? | i | i | i | i | i
CC(C)(C)[C@H]1C=C(C(N)=O)O[C@@H](OCCCCO)C1 | nt | nt | nt | i | nt | nt
C=CCNC(=O)CCCOc1cc(C)ccc1C | i | i | i | i | 14µM | i
COc1cc(/C=N/NC(=O)c2cc(-c3ccccc3)n[nH]2)ccc1O | ? | nt | nt | nt | i | nt
Cc1ccc(-c2ccc(/C=N/N3C(=O)C4C5C=CC(C6CC56)C4C3=O)o2)c([N+](=O)[O-])c1 (configuration not stated) | ? | i | i | i | 13µM | i
O=C(NC(=S)NNS(=O)(=O)c1ccccc1)c1ccccc1[N+](=O)[O-] | i | i | i | i | 20µM | nt
CCCC(=O)N1CCN(c2ccc(NC(=O)c3ccc(OCC)c([N+](=O)[O-])c3)cc2)CC1 | i | i | i | i | i | i
SMILES | ALDH1A1 block | PNC inhibitor | IMPase Li inh | NPSR antagonist | HPGD block | IMPase cell inh
CC(C)c1ccc(/C=C2\C=C(c3ccc4ccccc4c3)OC2=O)cc1 | i[13.5 µM] | nt | i | nt | i | nt
CCOc1ccc(NC(=O)C(c2ccccn2)N(C(=O)CCl)c2ccc(OC)cc2)cc1 (configuration not stated) | i | i | i | i | i | i
O=C(OCC(=O)N1CCN(C(=O)c2ccco2)CC1)c1cc(-c2ccc(Cl)c(Cl)c2Cl)nc2ccccc12 | ? | i | i | 10µM | ? | i
CC(C)N(Cc1nc(-c2ccc(Cl)cc2)no1)C(=O)C(c1ccccc1)c1ccccc1 | i | i | i | ? | i | i
Cc1nn(CCCC(=O)Nc2cccnc2)c(C)c1[N+](=O)[O-] | i | nt | i | i | nt | nt
CCOc1ccccc1-n1c(=S)sc2c(=O)n(-c3ccc(C)cc3)c(=S)[nH]c21 | 7.9µM | nt | i | i | nt | nt
Cc1nnc(SCC(=O)N(C)CC(=O)Nc2ccc(F)cc2)n1Cc1ccccc1 | i | nt | i | i | nt | nt
CCO[C@H]1OC(C(=O)NC2CC2)=C[C@@H](C)[C@@H]1CCCO | i | nt | i | i | nt | nt
Cc1cc(SCc2cc(=O)n3ccsc3n2)nc2ccccc12 | i | i | i | i | i | nt
OCCCc1n[nH]c(=S)n1-c1ccccc1 | ? | nt | i | i | nt | nt
CC1=C(C(=O)Nc2cccc(F)c2)C(c2ccsc2)C2=C(CC(C)(C)CC2=O)N1 (configuration not stated) | ? | -81 | i | i | ? | nt
O=C(NNc1cc(Br)c(O)c(Br)c1)c1ccccc1 | 17.8µM | nt | i | i | nt | nt
CCCC(=O)Nc1nc2c(OC)ccc(OC)c2s1 | 15.8µM | i | i | i | i | i
COc1cccc(-c2cc(C(=O)Nc3nc4ccccc4s3)c3ccccc3n2)c1 | ? | -115 | i | i | ? | i
COc1ccc([N+](=O)[O-])cc1NC(=O)COC(=O)c1ccccc1O | i | nt | nt | i | nt | nt
Cc1cc(C(=O)CSc2nnnn2C)c(C)n1CCc1ccc(F)cc1 | i | i | i | ? | i | i
CCCCCCNC(=O)CC(c1ccccc1)c1cc(Br)ccc1O (configuration not stated) | i | i | i | ? | 8.9µM | i
NC(=O)C1CCN(C(=O)CCSc2ccc(Cl)cc2)CC1 | i | nt | i | i | nt | nt
O=C(CCCc1nc(-c2ccccc2)no1)NCc1cccnc1 | 14µM | i | i | i | i | i
CCOc1ccc2nc(NC(=S)NCc3ccccc3)sc2c1 | ? | i | i | i | ? | i
COc1ccc(COc2ccsc2C(=O)Nc2ccc(Cl)cc2)cc1 | i | -86.0 | i | i | i | i[1.84 µM]
CCN(CC)CCCN1C(=O)C(=O)/C(=C(/O)c2ccc3c(c2)OCCO3)C1c1ccc(C)o1 (configuration not stated) | 25.1µM | i | i | i | i | i
Cc1sc2nc(C3CC3)nc(SCC(=O)NCc3ccco3)c2c1C | ? | i | i | i | i | i
Cc1cc(C(=O)Cn2ncc(Cl)c(Cl)c2=O)c(C)n1CC(F)(F)F | ? | i | i | i | i | i
Cc1ccc(S(=O)(=O)N2CCCC2C(=O)OCc2ccco2)cc1 (configuration not stated) | 2.82µM | -108.5 | i | i | i | i
SMILES | ALDH1A1 block | PNC inhibitor | IMPase Li inh | NPSR antagonist | HPGD block | IMPase cell inh
CCOC(=O)C1CCN(C(=O)CC(NS(=O)(=O)c2ccc(OC)cc2)C(C)C)CC1 (configuration not stated) | i | i | i | i | i | i
O=C(Cc1ccccc1F)OCC(=O)N1CCN(C(=O)c2ccco2)CC1 | ? | nt | i | i | nt | nt
Cc1c(C(C)(C)C)c(C=S)n2ccccc12 | 22µM | i | i | i | i | i
COC(=O)CC1COc2ccccc2N1C(=O)c1ccc(C(C)(C)C)cc1 (configuration not stated) | ? | i | i | ? | i | i
CN1CCN(S(=O)(=O)c2ccc(NC(=O)COc3ccccc3Cl)cc2)CC1 | 3.16µM | nt | i | i | nt | nt
O=c1[nH][nH]c2c(N=Cc3ccccc3O)ccc(F)c12 | 8.91µM | nt | nt | i | nt | nt
